From PubChem
This is a sample that favours compounds with a hit; in the whole collection about 2.3% have one here.
HSP90 inh = HSP90 inhibitors, primary screen, cell lysate, luminescence; Rabbit reticulocyte lysate, luciferase refolding luminescence, 3 h; inhibition, % at 5.6 µM; Heat shock protein HSP 90 (rabbit reticulocyte lysate; luciferase refolding); 290,000 compounds, 0.91% hits; AID 1789, 2009;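 active = inhibition above the screen-wide mean plus 3 SD, computed separately per campaign, cut at about 16% in these data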;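 note: inhibitors lower the luminescence because luciferase stays unfolded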
SENP8 block-1 = human SENP8 protease inhibitors, primary screen, biochemical, fluorescence, Nedd8 protein substrate, uHTS | 360,000 compounds, 0.64% hits | recombinant SENP8 | inhibition, % at 20 µM; in the data active = inhibition mostly above about 40%, no sharp cut-off; inactive = mostly below about 27%
LGR2 antag = inhibitors of bursicon-induced LGR2 CRE-luciferase signal, primary screen, cell-based, HEK293, CRE-luciferase reporter, bursicon stimulation; Drosophila bursicon receptor LGR2 (rickets); AID 720647, 2013; inhibition, % at 9.99 µM; bursicon-stimulated, 4 h; 380,000 compounds, 0.35% hits;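 active = drop in luminescence signal, shown as inhibition above about 50% in the replicate tests, limit read from the data, passing the limit was not always enough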;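 note: agonist challenge used bursicon conditioned medium at about half maximal strength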
SENP8 block-2 = SENP8 protease inhibitors, primary screen, biochemical, luminescence. Sentrin-specific protease 8 (Homo sapiens), Q96LD8. purified SENP8, Z-RLRGG-aminoluciferin cleavage. inhibition, % at 10 µM. 330,000 compounds, 1.2% hits. AID 2540, 2010; in the data active = inhibition above about 50%
SENP7 inh = SENP7 protease inhibitors, primary screen, biochemical, luminescence, uHTS; recombinant SENP7, Z-RLRGG-aminoluciferin luminescence, 40 min; 330,000 compounds, 1.5% hits; AID 434973, 2010; inhibition, % at 5 µM; Sentrin-specific protease 7 (Homo sapiens), Q9BQF6;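 active = inhibition above about 50% at the single test dose, limit read from the data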
SENP6 inh = SENP6 protease inhibitors, primary screen, biochemical, luminescence, uHTS; Sentrin-specific protease 6 (Homo sapiens), Q9GZR1; Recombinant SENP6 catalytic domain, aminoluciferin luminescence; inhibition, % at 10 µM; 330,000 compounds, 1.8% hits; AID 2599, 2010;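 active = inhibition above about 50% at the single tested dose, limit read from the data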
Target sequence (Q9GZR1 628-1112 limits assumed): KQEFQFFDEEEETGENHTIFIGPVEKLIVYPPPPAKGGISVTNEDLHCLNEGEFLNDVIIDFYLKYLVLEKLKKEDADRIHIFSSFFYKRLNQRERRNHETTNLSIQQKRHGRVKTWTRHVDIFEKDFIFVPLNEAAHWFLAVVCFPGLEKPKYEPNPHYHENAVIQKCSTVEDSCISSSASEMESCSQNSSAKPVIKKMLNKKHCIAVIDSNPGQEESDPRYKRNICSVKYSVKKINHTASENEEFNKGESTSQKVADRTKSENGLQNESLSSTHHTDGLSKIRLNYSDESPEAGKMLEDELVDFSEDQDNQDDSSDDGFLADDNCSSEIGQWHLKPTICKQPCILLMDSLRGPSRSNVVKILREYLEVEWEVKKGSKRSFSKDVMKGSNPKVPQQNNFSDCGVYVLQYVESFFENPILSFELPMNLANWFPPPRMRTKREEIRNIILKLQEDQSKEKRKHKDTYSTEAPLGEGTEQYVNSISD
SENP8 confirm = SENP8 protease inhibitors, retest, confirmation, biochemical, luminescence, single concentration; shares compounds with SENP7 inh; inhibition, % at 12.5 µM; 6,200 compounds, 40% hits; Recombinant SENP8, Z-RLRGG-aminoluciferin luminescence, 60 min; AID 488912, 2010;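 active = mean inhibition across replicates above about 50%, limit read from the data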
SENP6 confirm = SENP6 protease inhibitors, confirmation, biochemical, luminescence, single concentration | recombinant SENP6, Z-RLRGG-aminoluciferin luminescence | inhibition, % at 12.5 µM | 6,200 compounds, 58% hits | shares compounds with SENP7 inh
SENP7 conf = SENP7 protease inhibitors, retest, confirmation, biochemical, luminescence, single concentration; shares compounds with SENP7 inh; recombinant SENP7, Z-RLRGG-aminoluciferin luminescence, 40 min; inhibition, % at 12.5 µM; 6,200 compounds, 69% hits; AID 488917, 2010
Casp3 SENP sel = caspase-3 protease inhibitors, confirmation, selectivity assay for SENP inhibitor project, biochemical, single concentration. shares compounds with SENP7 inh. inhibition, % at 12.5 µM. purified caspase-3, Z-DEVD-aminoluciferin luminescence, 60 min. 6,200 compounds, 60% hits;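 active = mean inhibition above about 50%, limit read from the data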
Target sequence (P42574 28-227 limits assumed): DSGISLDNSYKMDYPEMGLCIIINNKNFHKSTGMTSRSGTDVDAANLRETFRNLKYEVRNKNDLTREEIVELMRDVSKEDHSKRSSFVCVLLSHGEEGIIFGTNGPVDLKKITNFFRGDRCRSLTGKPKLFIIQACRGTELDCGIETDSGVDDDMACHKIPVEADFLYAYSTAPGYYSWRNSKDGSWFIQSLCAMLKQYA
SENP luc ctr = luminescence interference (SENP counter-screen) | shares compounds with SENP7 inh | Pre-incubated SENP8/Z-RLRGG-aminoluciferin, luciferase luminescence interference | inhibition, % at 12.5 µM | 6,200 compounds, 39% hits | AID 488919;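 active = mean inhibition above about 50% when retested at one dose, limit read from the data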
Large screens that a line does not name were inactive (follow-up assays come after a bar, where shown).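 Rule for the calls, unless noted: active = mean inhibition above about 50% in the one-dose retest (limit read from the data); inactive = the rest.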

COc1ccc(N(C(=O)CNC(=O)c2ccco2)C(C(=O)NC2CCCCC2)c2ccco2)cc1 (stereo not drawn)	SENP6 inh 60 (no result: LGR2 antag) | SENP8 confirm inactive | SENP6 confirm inactive | SENP7 conf inactive | Casp3 SENP sel inactive | SENP luc ctr inactive
C[C@H](CO)N1C[C@H](C)[C@H](CN(C)S(C)(=O)=O)OCCCC[C@H](C)Oc2ccc(NC(=O)Nc3ccc(C(F)(F)F)cc3)cc2C1=O	none (no result: HSP90 inh, SENP8 block-1, SENP8 block-2, SENP7 inh, SENP6 inh)
Cc1ccccc1NCc1nc2ccccc2n1C	SENP8 block-2 78, SENP7 inh 86, SENP6 inh 85 | SENP8 confirm 83 | SENP6 confirm 84 | SENP7 conf 98 | Casp3 SENP sel 93 | SENP luc ctr 56
CN1C[C@@H]2[C@H](c3ccccc31)[C@H](CO)N2C(=O)CN1CCOCC1	none (no result: HSP90 inh, SENP8 block-1, SENP8 block-2, SENP7 inh, SENP6 inh)
C[C@@H]1CCCCO[C@@H](CN(C)CC2CC2)[C@H](C)CN([C@H](C)CO)C(=O)c2cc(NC(=O)CCC(F)(F)F)ccc2O1	none (no result: HSP90 inh, SENP8 block-1, SENP8 block-2, SENP7 inh, SENP6 inh)
CC(=O)c1csc(Nc2ccccc2Cl)n1	SENP7 inh 54 | SENP8 confirm inactive | SENP6 confirm inactive | SENP7 conf 70 | Casp3 SENP sel 63 | SENP luc ctr inactive
Nc1nc(Nc2ccccc2)nc2ccccc12	SENP8 block-2 91.4, SENP7 inh 97.4, SENP6 inh 93.8 (no result: LGR2 antag) | SENP8 confirm 97.2 | SENP6 confirm 97.8 | SENP7 conf 102.6 | Casp3 SENP sel 96.8 | SENP luc ctr 96.5
COc1ccc(-c2ccc(SC)nn2)cc1	HSP90 inh 43, LGR2 antag 83, SENP8 block-2 94, SENP7 inh 100, SENP6 inh 95 | SENP8 confirm 98 | SENP6 confirm 99 | SENP7 conf 102 | Casp3 SENP sel 98 | SENP luc ctr 80
O=C(COC(=O)c1ccccn1)Nc1ncc(C(F)(F)F)cc1Cl	none (no result: LGR2 antag)
Cc1ccc(-c2noc(-c3ccccc3Br)n2)cc1	SENP8 block-2 80.0, SENP7 inh 89.9, SENP6 inh 76.2 (no result: LGR2 antag) | SENP8 confirm 64.2 | SENP6 confirm 64.1 | SENP7 conf 84.6 | Casp3 SENP sel 70.2 | SENP luc ctr 64.7
COc1ccccc1NC(=O)COC(=O)/C=C/c1ccc2c(c1)OCO2	none
COc1ccccc1/C=C/c1ccc2cccc(O)c2n1	SENP8 block-2 51, SENP6 inh 81 | SENP8 confirm inactive | SENP6 confirm 72 | SENP7 conf 92 | Casp3 SENP sel 57 | SENP luc ctr inactive
CCCCN(C)C(=O)c1cc2cc3ccc(OC)cc3nc2o1	SENP8 block-2 65, SENP7 inh 76, SENP6 inh 80 | SENP8 confirm 72 | SENP6 confirm 71 | SENP7 conf 92 | Casp3 SENP sel 85 | SENP luc ctr inactive
COc1ccc2c3c(n(C)c2c1)[C@H](CO)N(C(=O)c1cccnc1)CC31CN(C)C1	none (no result: HSP90 inh, SENP8 block-1, SENP8 block-2, SENP7 inh, SENP6 inh)
Cc1ccc(C(=O)Nc2ccc(-c3csc(C)n3)cc2)cc1	none
CCOc1ccc(C(=O)Nc2nc(C)c(C(=O)OC)s2)cc1	SENP7 inh 92, SENP6 inh 54 | SENP8 confirm inactive | SENP6 confirm inactive | SENP7 conf inactive | Casp3 SENP sel inactive | SENP luc ctr inactive
CN(C(=O)c1ccc(NC(=O)Cc2ccccc2)cc1)c1ccccc1	SENP7 inh 61, SENP6 inh 54 | SENP8 confirm inactive | SENP6 confirm inactive | SENP7 conf 74 | Casp3 SENP sel 65 | SENP luc ctr 59
COC(=O)c1cc(=O)n(Cc2ccc(F)cc2)c(=Nc2ccccc2)s1	none
O=C(c1ccccc1)c1cnc(Nc2ccccc2Cl)s1	SENP7 inh 54, SENP6 inh 75 (no result: LGR2 antag) | SENP8 confirm 73 | SENP6 confirm 76 | SENP7 conf 87 | Casp3 SENP sel inactive | SENP luc ctr 53
Cc1cc2ccccc2c(=O)[nH]1	none
CCCC(=O)Nc1ccc(C2C(=O)c3ccccc3C2=O)cc1	SENP8 block-2 56, SENP6 inh 75 | SENP8 confirm inactive | SENP6 confirm 80 | SENP7 conf 94 | Casp3 SENP sel 93 | SENP luc ctr 80
COC(=O)c1ccc(COc2ccc(NC(C)=O)cc2)o1	none
CN(C)c1ccc(C(=O)c2ccccc2)cc1	none (no result: LGR2 antag)
Cc1ccc(/C=C2\SC(=S)N(CCCC(=O)Nc3cccnc3)C2=O)cc1	SENP8 block-2 51.5, SENP7 inh 61.3, SENP6 inh 57.9 (no result: LGR2 antag) | SENP8 confirm inactive | SENP6 confirm inactive | SENP7 conf inactive | Casp3 SENP sel inactive | SENP luc ctr inactive
Cc1ccc(S(=O)(=O)N(C)C[C@H]2OCCCC[C@H](C)Oc3ccc(NC(=O)c4ccccc4)cc3C(=O)N([C@@H](C)CO)C[C@H]2C)cc1	none (no result: HSP90 inh, SENP8 block-1, SENP8 block-2, SENP7 inh, SENP6 inh)
Cc1noc(C)c1S(=O)(=O)Nc1ccc2c(c1)C(=O)N([C@@H](C)CO)C[C@H](C)[C@H](CN(C)C(=O)C1CCCCC1)OCCCC[C@H](C)O2	none (no result: HSP90 inh, SENP8 block-1, SENP8 block-2, SENP7 inh, SENP6 inh)
O=C(NCc1cccnc1)c1ccc(COc2ccc3c(c2)CCC3)o1	none
Cc1ccc(S(=O)(=O)Nc2cccc3c2O[C@H](CN(C)C(=O)NC(C)C)[C@@H](C)CN([C@H](C)CO)C3=O)cc1	none (no result: HSP90 inh, SENP8 block-1, SENP8 block-2, SENP7 inh, SENP6 inh)
C[C@@H]1CN([C@H](C)CO)S(=O)(=O)c2ccc(-c3ccc(C(=O)N(C)C)cc3)cc2O[C@@H]1CN(C)Cc1ccc2c(c1)OCO2	none (no result: HSP90 inh, SENP8 block-1, SENP8 block-2, SENP7 inh, SENP6 inh)
COc1ccc(-c2cc3c(nn2)-c2ccccc2C3=O)cc1	SENP8 block-1 43, LGR2 antag 94, SENP8 block-2 96, SENP7 inh 99, SENP6 inh 97 | SENP8 confirm inactive | SENP6 confirm inactive | SENP7 conf inactive | Casp3 SENP sel inactive | SENP luc ctr inactive
COc1ccc(CNc2nc3ccccc3s2)cc1OC	none
N/C(=N\OC(=O)c1cccc(F)c1)c1cccc([N+](=O)[O-])c1	none (no result: LGR2 antag)
O=C(O)c1ccc(COc2c(F)c(F)cc(F)c2F)cc1	SENP6 inh 80 (no result: LGR2 antag) | SENP8 confirm 66 | SENP6 confirm 67 | SENP7 conf 90 | Casp3 SENP sel 90 | SENP luc ctr 79
